Assay results published in the supplement of paper PMC7411054.
Structures can show the parent of a compound that is named as a salt.

Key:
Conditions in all cases: treatment time: 24 h
[1] = test system: A549-ACTB-RAB5A; experiment: lowest phenotypically active concentration; higher = less potent
Summary of the method: (§1)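 Fifteen gene-edited A549, HepG2 and WPMY1 reporter lines (BFP segmentation plus GFP and RFP/FusionRed markers) were treated at 0.3, 1, 3 or 9 µM for 24 h, four wells each, then imaged live. Live-cell features per well were normalised to DMSO control wells. Deviation required ≥3 of 4 wells beyond the 95th percentile of DMSO Euclidean distances, and reproducibility required median replicate Pearson correlation above the 95th percentile of non-replicates. Phenotypic activity needed both criteria.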

[2] = test system: A549-CANX-COX4; experiment: as above
Summary of the method: as §1

[3] = test system: A549-GM130-SQSTM1; experiment: as above
Summary of the method: as §1

[4] = test system: A549-TUBA1B-RELA; experiment: as above
Summary of the method: as §1

[5] = test system: HepG2-TUBA1B-RELA; experiment: as above
Summary of the method: as §1

[6] = test system: A549-ACTB-RAB5A; experiment: phenotypically active (imaging signature differs from DMSO and reproducible) at any of 0.3-9 uM (binary (1 = active, 0 = inactive)); higher = active
Summary of the method: as §1

[7] = test system: A549-CANX-COX4; experiment: as above
Summary of the method: as §1

[8] = test system: A549-GM130-SQSTM1; experiment: as above
Summary of the method: as §1

[9] = test system: A549-TP53BP1-CLTA; experiment: as above
Summary of the method: as §1

[10] = test system: A549-TUBA1B-RELA; experiment: as above
Summary of the method: as §1

[11] = test system: HepG2-ACTB-RAB5A; experiment: as above
Summary of the method: as §1

[12] = test system: HepG2-CANX-COX4; experiment: as above
Summary of the method: as §1

[13] = test system: HepG2-GM130-SQSTM1; experiment: as above
Summary of the method: as §1

[14] = test system: HepG2-TP53BP1-CLTA; experiment: as above
Summary of the method: as §1

[15] = test system: HepG2-TUBA1B-RELA; experiment: as above
Summary of the method: as §1

[16] = test system: WPMY1-ACTB-RAB5A; experiment: as above
Summary of the method: as §1

[17] = test system: WPMY1-CANX-COX4; experiment: as above
Summary of the method: as §1

[18] = test system: WPMY1-GM130-SQSTM1; experiment: as above
Summary of the method: as §1

[19] = test system: WPMY1-TP53BP1-CLTA; experiment: as above
Summary of the method: as §1

[20] = test system: WPMY1-TUBA1B-RELA; experiment: as above
Summary of the method: as §1

SMILES	lowest phenotypically active concentration [1] [µM]	lowest phenotypically active concentration [2] [µM]	lowest phenotypically active concentration [3] [µM]	lowest phenotypically active concentration [4] [µM]	lowest phenotypically active concentration [5] [µM]	phenotypically active [6]	phenotypically active [7]	phenotypically active [8]	phenotypically active [9]	phenotypically active [10]	phenotypically active [11]	phenotypically active [12]	phenotypically active [13]	phenotypically active [14]	phenotypically active [15]	phenotypically active [16]	phenotypically active [17]	phenotypically active [18]	phenotypically active [19]	phenotypically active [20]
C/C=C1\NC(=O)[C@H]2CSSCCC=C[C@H](CC(=O)N[C@H](C(C)C)C(=O)N2)OC(=O)[C@H](C(C)C)NC1=O	≤ 0.3	≤ 0.3	≤ 0.3	≤ 0.3	≤ 0.3	1 (active)	1 (active)	1 (active)	1 (active)	1 (active)	1 (active)	1 (active)	1 (active)	1 (active)	1 (active)	1 (active)	1 (active)	1 (active)	1 (active)	1 (active)
CC(=O)O[C@H]1C(=O)[C@@]2(C)[C@H]([C@H](OC(=O)c3ccccc3)[C@]3(O)C[C@H](OC(=O)[C@H](O)[C@@H](NC(=O)c4ccccc4)c4ccccc4)C(C)=C1C3(C)C)[C@]1(OC(C)=O)CO[C@@H]1C[C@@H]2O [paclitaxel]	≤ 0.3	≤ 0.3	≤ 0.3	≤ 0.3	≤ 0.3	1 (active)	1 (active)	1 (active)	1 (active)	1 (active)	1 (active)	1 (active)	1 (active)	1 (active)	1 (active)	1 (active)	1 (active)	1 (active)	1 (active)	1 (active)
COc1cc2nc(N3CCN(C(=O)C4COc5ccccc5O4)CC3)nc(N)c2cc1OC (stereo not given) [doxazosin]	9	9	9	3	9	1 (active)	1 (active)	1 (active)	1 (active)	1 (active)	1 (active)	0 (inactive)	1 (active)	1 (active)	1 (active)	1 (active)	1 (active)	1 (active)	1 (active)	0 (inactive)
C=CC(=O)Nc1cccc(Nc2nc(Nc3ccc(Oc4ccnc(C(=O)NC)c4)cc3)ncc2F)c1	9	9	9	9	9	1 (active)	1 (active)	1 (active)	1 (active)	1 (active)	1 (active)	0 (inactive)	1 (active)	1 (active)	1 (active)	1 (active)	1 (active)	1 (active)	0 (inactive)	0 (inactive)
COc1cc(O)cc(O)c1C(=O)/C=C/c1ccccc1 [Cardamonin]	9	9	9	9	9	1 (active)	1 (active)	1 (active)	1 (active)	1 (active)	1 (active)	1 (active)	1 (active)	0 (inactive)	1 (active)	1 (active)	1 (active)	1 (active)	1 (active)	1 (active)
Cn1cnc2c(F)c(Nc3ccc(Br)cc3Cl)c(C(=O)NOCCO)cc21 [selumetinib]	≤ 0.3	1	≤ 0.3	≤ 0.3	1	1 (active)	1 (active)	1 (active)	1 (active)	1 (active)	1 (active)	1 (active)	1 (active)	1 (active)	1 (active)	1 (active)	0 (inactive)	1 (active)	1 (active)	0 (inactive)
Cc1cn(CCN2CCN(c3ccccc3-c3cc(C#N)cc(C(=O)NCCCN4CCCC4)c3)CC2)c2ccccc12	1	3	1	1	3	1 (active)	1 (active)	1 (active)	1 (active)	1 (active)	1 (active)	1 (active)	1 (active)	1 (active)	1 (active)	1 (active)	1 (active)	1 (active)	1 (active)	1 (active)
CC[C@]12CCCN3CCc4c(n(c5ccccc45)C(=O)C1)[C@@H]32 [Eburnamonine (-)]	9	9	9	9	9	1 (active)	1 (active)	1 (active)	1 (active)	1 (active)	1 (active)	0 (inactive)	0 (inactive)	1 (active)	1 (active)	1 (active)	1 (active)	0 (inactive)	1 (active)	1 (active)
COCC(=O)O[C@]1(CCN(C)CCCc2nc3ccccc3[nH]2)CCc2cc(F)ccc2[C@@H]1C(C)C [mibefradil]	3	9	3	3	3	1 (active)	1 (active)	1 (active)	1 (active)	1 (active)	1 (active)	1 (active)	1 (active)	1 (active)	1 (active)	1 (active)	1 (active)	1 (active)	1 (active)	1 (active)
CN(C)C(=O)C(CCN1CCC(O)(c2ccc(Cl)cc2)CC1)(c1ccccc1)c1ccccc1 [loperamide]	3	9	9	3	3	1 (active)	1 (active)	1 (active)	1 (active)	1 (active)	1 (active)	0 (inactive)	1 (active)	1 (active)	1 (active)	1 (active)	1 (active)	1 (active)	1 (active)	1 (active)
Cc1cc2c(F)c(Oc3ncnn4cc(OC[C@@H](C)O)c(C)c34)ccc2[nH]1 [brivanib]	9	9	9	9	9	1 (active)	1 (active)	1 (active)	1 (active)	1 (active)	1 (active)	1 (active)	1 (active)	1 (active)	1 (active)	1 (active)	1 (active)	0 (inactive)	1 (active)	1 (active)
COc1cc2c(cc1O)CC[C@@H]1[C@@H]2CC[C@]2(C)[C@@H](O)CC[C@@H]12 [2-methoxyestradiol]	1	1	1	1	3	1 (active)	1 (active)	1 (active)	1 (active)	1 (active)	1 (active)	1 (active)	1 (active)	1 (active)	1 (active)	1 (active)	1 (active)	0 (inactive)	1 (active)	1 (active)
O=C(O)[C@]1(Cc2cccc(Nc3nccs3)n2)CC[C@@H](Oc2cccc(Cl)c2F)CC1	≤ 0.3	1	≤ 0.3	1	≤ 0.3	1 (active)	1 (active)	1 (active)	1 (active)	1 (active)	1 (active)	1 (active)	1 (active)	1 (active)	1 (active)	1 (active)	1 (active)	0 (inactive)	1 (active)	1 (active)
CNc1nc(-c2ccc3c(N)n[nH]c3c2)cc(N2C[C@@H](C(=O)NC3CCCCC3)CC[C@H]2C)n1	1	3	1	3	9	1 (active)	1 (active)	1 (active)	1 (active)	1 (active)	0 (inactive)	1 (active)	1 (active)	1 (active)	1 (active)	1 (active)	1 (active)	1 (active)	1 (active)	1 (active)
CCCCCCCCCCNCCSSCc1ccc(Cl)cc1	9	9	3	3	3	1 (active)	1 (active)	1 (active)	1 (active)	1 (active)	1 (active)	1 (active)	1 (active)	1 (active)	1 (active)	0 (inactive)	1 (active)	1 (active)	1 (active)	0 (inactive)
Nc1ncnc(Nc2ccc(OCc3ccccc3)c(Cl)c2)c1/C=N/OCCN1CCOCC1	3	9	3	1	9	1 (active)	1 (active)	1 (active)	1 (active)	1 (active)	1 (active)	0 (inactive)	1 (active)	1 (active)	1 (active)	0 (inactive)	0 (inactive)	0 (inactive)	0 (inactive)	0 (inactive)
CN(C)CCCN1c2ccccc2Sc2ccc(Cl)cc21 [chlorpromazine]	3	9	3	3	9	1 (active)	1 (active)	1 (active)	1 (active)	1 (active)	0 (inactive)	1 (active)	1 (active)	1 (active)	1 (active)	1 (active)	1 (active)	0 (inactive)	1 (active)	1 (active)
CN1CCN([C@H]2CC[C@H](n3cc(-c4ccc(Oc5ccccc5)cc4)c4c(N)ncnc43)CC2)CC1	≤ 0.3	1	≤ 0.3	≤ 0.3	≤ 0.3	1 (active)	1 (active)	1 (active)	1 (active)	1 (active)	1 (active)	1 (active)	1 (active)	1 (active)	1 (active)	1 (active)	0 (inactive)	1 (active)	1 (active)	1 (active)
COc1ccc(N(C)c2nc(C)nc3ccccc23)cc1 [MPC 6827 hydrochloride]	≤ 0.3	≤ 0.3	≤ 0.3	≤ 0.3	≤ 0.3	1 (active)	1 (active)	1 (active)	1 (active)	1 (active)	1 (active)	1 (active)	1 (active)	1 (active)	1 (active)	1 (active)	1 (active)	1 (active)	1 (active)	1 (active)
COc1cc2c(N3CCN(C(=O)Nc4ccc(OC(C)C)cc4)CC3)ncnc2cc1OCCCN1CCCCC1 [tandutinib]	9	9	3	9	3	1 (active)	1 (active)	1 (active)	1 (active)	1 (active)	1 (active)	1 (active)	1 (active)	1 (active)	1 (active)	1 (active)	1 (active)	1 (active)	0 (inactive)	1 (active)
CC(C)(C)c1cc(NC(=O)Nc2ccc(-c3cn4c(n3)sc3cc(OCCN5CCOCC5)ccc34)cc2)no1 [quizartinib]	3	3	1	3	3	1 (active)	1 (active)	1 (active)	1 (active)	1 (active)	1 (active)	0 (inactive)	1 (active)	0 (inactive)	1 (active)	1 (active)	1 (active)	1 (active)	1 (active)	1 (active)
COC(=O)Nc1nc2ccc(C(=O)c3cccs3)cc2[nH]1 [Nocodazole]	≤ 0.3	≤ 0.3	≤ 0.3	≤ 0.3	≤ 0.3	1 (active)	1 (active)	1 (active)	1 (active)	1 (active)	1 (active)	1 (active)	1 (active)	1 (active)	1 (active)	1 (active)	1 (active)	1 (active)	1 (active)	1 (active)
